According to PubChem BioAssay:
Calls of active or inactive are those of the source. No rule for the calls is given here.

The compounds below were run on Botulinum neurotoxin type F light chain protease (Clostridium botulinum) (assay: Botulinum neurotoxin type F light chain protease inhibition, multiplex microsphere flow cytometry, validation set (AID 588459)). Conditions: multiplex microsphere protease substrate cleavage assay, at 10 µM, stronger effect = higher value.

| SMILES | inhibition |
| --- | --- |
| Cc1ccccc1NC(=O)C1(C)Cc2ccccc2C(=O)O1 (stereo not given) | 0.3% (inactive) |
| C[C@H](NC(=O)C1(c2ccccc2)CCN(C(=O)[C@H]2CSCN2C(=O)OC(C)(C)C)CC1)C(=O)O | -0.9% (inactive) |
| CC(=Nc1ccccc1)C1=C(O)CCCC1=O | -3.4% (inactive) |
| COc1ccc2[nH]c3c(=O)n(/N=C/[C@H]4C(C)C=C(C)CC4C)c(=O)[nH]c3c2c1 (stereo not given in full) | -1.7% (inactive) |
| CCCN(CCC)C(=O)C(CCC(=O)O)NC(=O)c1ccccc1 (stereo not given) | 0.5% (inactive) |
| COc1cc2c(cc1OC)-c1cc(OCc3ccccc3Cl)nc(=O)n1CC2 | -0.4% (inactive) |
| CCc1ccc(/C=C2\SC(=S)N(CCC(=O)N3CCN(C)CC3)C2=O)cc1 | 4.9% (inactive) |
| CCc1cc(C(N)=S)ccn1 | 1.9% (inactive) |
| Cc1cc(C(=O)NC(CC(C)C)C(=O)O)cc(C)c1[N+](=O)[O-] (stereo not given) | -4.1% (inactive) |
| COc1ccc2c(C=O)cn(C)c2c1 | 1.9% (inactive) |
| O=C(Nc1ccccc1)OCC1CCCN2CCCCC12 (stereo not given) | 0.6% (inactive) |
| COc1ccc(-c2csc(-c3cccnc3)n2)cc1C | -2% (inactive) |
| CNCCC=C1c2ccccc2CCc2ccccc21 | -4.9% (inactive) |
| Nc1ncnc2c1ncn2C1OC(CO)C(O)C1O (stereo not given) | 14.6% (inactive) |
| S=C(c1ccc2c(c1)OCO2)N1CCCCC1 | 1.1% (inactive) |
| COc1ccc2cc([C@H](C)C(=O)O)ccc2c1 | 0.3% (inactive) |
| NS(=O)(=O)c1cc2c(cc1Cl)NCNS2(=O)=O | -3.8% (inactive) |
| O=C(Nc1cccc(Oc2c(F)c(F)c(F)c(F)c2F)c1)N1C[C@@H]2C[C@@H](C1)c1cccc(=O)n1C2 | 2.7% (inactive) |
| Cc1cc(C)c2c(CCl)cc(=O)oc2c1 | -4.3% (inactive) |
| COC(=O)c1ccc(C(=O)OC)c(NC(=O)C(C)C)c1 | -0.3% (inactive) |

| SMILES | inhibition |
| --- | --- |
| CCOc1cc(C=O)ccc1OCCSc1ccc(C)cc1 | 1.3% (inactive) |
| CC(C)Cc1ccc(C(C)C(=O)Nc2ccc(O)cc2)cc1 (stereo not given) | -3.6% (inactive) |
| COc1ccc(C2C(=O)c3ccccc3C2=O)cc1 | 0.5% (inactive) |
| CCCc1cc(C(N)=S)ccn1 | 1.8% (inactive) |
| COCCCNc1nc2c([nH]1)c(=O)[nH]c(=O)n2C | 2.6% (inactive) |
| C[C@@H]1CCC[C@H](C)N1NC(=O)c1ccc(Cl)c(S(N)(=O)=O)c1 | 1.2% (inactive) |
| CCOc1ccc(N2C(=O)CNC2=S)cc1 | -1.7% (inactive) |
| C=C1C2(C(=O)Nc3ccc(SC(F)F)cc3)CCC(C2)C1(C)C (stereo not given) | -1.3% (inactive) |
| CS(=O)c1ccccc1O (stereo not given) | 1.4% (inactive) |
| CC(C)(S)[C@@H](N)C(=O)O | 2.9% (inactive) |
| Cc1ccc(/C=N/Nc2nc(C(C)(C)C)cs2)o1 | -1% (inactive) |
| COc1cc(OC)c(C(=O)CCCN2CCCC2)c(OC)c1 | 2.9% (inactive) |
| CCNCCC(CCC(C)C)c1ccc2c(c1)OCO2 (stereo not given) | -3.1% (inactive) |
| N#C/C(C(N)=O)=c1/ccc2c(c1)N1C3=C(CCCC3)CC3CCCCC31N=2 (stereo not given) | -0.8% (inactive) |
| C/C=C/Cn1c(SC)nc2c1c(=O)[nH]c(=O)n2C | -2.2% (inactive) |
| CC(=O)Nc1ccc2[nH]c(C)c(CC=C(Cl)Cl)c(=O)c2c1 | -0.7% (inactive) |
| O=C(/C=C/c1ccc(F)cc1)NC(=S)N1CCCCC1c1cccnc1 (stereo not given) | 1% (inactive) |
| COC1CCCCC1Nc1ccc(C)c(C)c1 (stereo not given) | 1.5% (inactive) |
| COc1ccc(Cc2noc(CN(C)CC3(N4CCOCC4)CCCCC3)n2)cc1OC | 7.7% (inactive) |
| COc1c(C)cc(C(=O)C2CCCN(Cc3ccc(Oc4ncccn4)cc3)C2)cc1C (stereo not given) | -2.8% (inactive) |

What follows are compounds tested against Botulinum neurotoxin type A (Clostridium botulinum) (UniProt P0DPI0) (assay: BoNT/A light chain protease inhibitors, biochemical, multiplex microsphere flow cytometry, validation set (AID 588460)). Conditions: at 10 µM, stronger effect = higher value.
Chain of Botulinum neurotoxin type A (Clostridium botulinum) (P0DPI0 whole entry, looked up): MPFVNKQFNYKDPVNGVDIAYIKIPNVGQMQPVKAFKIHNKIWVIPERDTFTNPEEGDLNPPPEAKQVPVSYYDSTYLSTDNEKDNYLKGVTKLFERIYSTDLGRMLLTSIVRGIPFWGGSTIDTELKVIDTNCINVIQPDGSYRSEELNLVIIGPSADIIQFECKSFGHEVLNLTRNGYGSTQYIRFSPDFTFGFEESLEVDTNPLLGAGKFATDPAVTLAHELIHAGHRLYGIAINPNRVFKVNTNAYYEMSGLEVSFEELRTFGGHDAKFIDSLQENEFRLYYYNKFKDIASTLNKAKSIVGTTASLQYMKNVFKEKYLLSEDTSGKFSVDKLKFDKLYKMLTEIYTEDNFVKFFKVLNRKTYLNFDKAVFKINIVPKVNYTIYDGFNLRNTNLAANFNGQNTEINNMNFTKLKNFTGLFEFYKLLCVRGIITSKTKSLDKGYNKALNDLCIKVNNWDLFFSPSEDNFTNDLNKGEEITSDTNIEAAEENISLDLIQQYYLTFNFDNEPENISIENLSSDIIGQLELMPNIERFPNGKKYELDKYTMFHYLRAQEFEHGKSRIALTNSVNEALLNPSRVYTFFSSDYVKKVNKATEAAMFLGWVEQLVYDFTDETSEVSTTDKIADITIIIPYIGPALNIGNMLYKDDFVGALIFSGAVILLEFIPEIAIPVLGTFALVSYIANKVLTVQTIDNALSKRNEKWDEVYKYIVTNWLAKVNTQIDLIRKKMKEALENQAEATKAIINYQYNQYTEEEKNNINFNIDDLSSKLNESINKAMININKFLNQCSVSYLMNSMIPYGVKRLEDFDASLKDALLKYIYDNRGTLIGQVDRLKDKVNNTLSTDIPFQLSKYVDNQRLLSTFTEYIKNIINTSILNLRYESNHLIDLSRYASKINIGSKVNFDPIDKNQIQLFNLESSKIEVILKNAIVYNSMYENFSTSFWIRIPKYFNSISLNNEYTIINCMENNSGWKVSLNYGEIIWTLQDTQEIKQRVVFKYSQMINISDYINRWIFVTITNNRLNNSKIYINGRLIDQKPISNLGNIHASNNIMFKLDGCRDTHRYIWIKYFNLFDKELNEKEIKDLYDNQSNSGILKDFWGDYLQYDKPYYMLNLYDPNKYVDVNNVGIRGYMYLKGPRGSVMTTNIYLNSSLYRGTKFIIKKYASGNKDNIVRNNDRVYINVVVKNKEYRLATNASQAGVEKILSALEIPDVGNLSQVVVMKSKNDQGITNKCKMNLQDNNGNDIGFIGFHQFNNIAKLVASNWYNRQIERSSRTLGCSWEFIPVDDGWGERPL

| SMILES | inhibition |
| --- | --- |
| Cc1ccccc1NC(=O)C1(C)Cc2ccccc2C(=O)O1 (stereo not given) | 0.5% (inactive) |
| C[C@H](NC(=O)C1(c2ccccc2)CCN(C(=O)[C@H]2CSCN2C(=O)OC(C)(C)C)CC1)C(=O)O | -2% (inactive) |
| CC(=Nc1ccccc1)C1=C(O)CCCC1=O | -0.9% (inactive) |
| COc1ccc2[nH]c3c(=O)n(/N=C/[C@H]4C(C)C=C(C)CC4C)c(=O)[nH]c3c2c1 (stereo not given in full) | -0.6% (inactive) |
| CCCN(CCC)C(=O)C(CCC(=O)O)NC(=O)c1ccccc1 (stereo not given) | -0.3% (inactive) |
| COc1cc2c(cc1OC)-c1cc(OCc3ccccc3Cl)nc(=O)n1CC2 | 0.1% (inactive) |
| CCc1ccc(/C=C2\SC(=S)N(CCC(=O)N3CCN(C)CC3)C2=O)cc1 | 2.1% (inactive) |
| CCc1cc(C(N)=S)ccn1 | 0.9% (inactive) |
| Cc1cc(C(=O)NC(CC(C)C)C(=O)O)cc(C)c1[N+](=O)[O-] (stereo not given) | -0.3% (inactive) |
| COc1ccc2c(C=O)cn(C)c2c1 | -0.9% (inactive) |
| O=C(Nc1ccccc1)OCC1CCCN2CCCCC12 (stereo not given) | 0.3% (inactive) |
| COc1ccc(-c2csc(-c3cccnc3)n2)cc1C | -1.6% (inactive) |
| CNCCC=C1c2ccccc2CCc2ccccc21 | 0.2% (inactive) |
| Nc1ncnc2c1ncn2C1OC(CO)C(O)C1O (stereo not given) | -0.2% (inactive) |
| S=C(c1ccc2c(c1)OCO2)N1CCCCC1 | -1.6% (inactive) |
| COc1ccc2cc([C@H](C)C(=O)O)ccc2c1 | -0.1% (inactive) |
| NS(=O)(=O)c1cc2c(cc1Cl)NCNS2(=O)=O | -2.4% (inactive) |
| O=C(Nc1cccc(Oc2c(F)c(F)c(F)c(F)c2F)c1)N1C[C@@H]2C[C@@H](C1)c1cccc(=O)n1C2 | 1.4% (inactive) |
| Cc1cc(C)c2c(CCl)cc(=O)oc2c1 | -1.5% (inactive) |
| COC(=O)c1ccc(C(=O)OC)c(NC(=O)C(C)C)c1 | -1.3% (inactive) |

| SMILES | inhibition |
| --- | --- |
| CCOc1cc(C=O)ccc1OCCSc1ccc(C)cc1 | 0.4% (inactive) |
| CC(C)Cc1ccc(C(C)C(=O)Nc2ccc(O)cc2)cc1 (stereo not given) | -1.3% (inactive) |
| COc1ccc(C2C(=O)c3ccccc3C2=O)cc1 | -0.4% (inactive) |
| CCCc1cc(C(N)=S)ccn1 | 1.2% (inactive) |
| COCCCNc1nc2c([nH]1)c(=O)[nH]c(=O)n2C | 1.1% (inactive) |
| C[C@@H]1CCC[C@H](C)N1NC(=O)c1ccc(Cl)c(S(N)(=O)=O)c1 | -1.2% (inactive) |
| CCOc1ccc(N2C(=O)CNC2=S)cc1 | -1.5% (inactive) |
| C=C1C2(C(=O)Nc3ccc(SC(F)F)cc3)CCC(C2)C1(C)C (stereo not given) | -0.9% (inactive) |
| CS(=O)c1ccccc1O (stereo not given) | 0% (inactive) |
| CC(C)(S)[C@@H](N)C(=O)O | -0.8% (inactive) |
| Cc1ccc(/C=N/Nc2nc(C(C)(C)C)cs2)o1 | -0.3% (inactive) |
| COc1cc(OC)c(C(=O)CCCN2CCCC2)c(OC)c1 | -0.9% (inactive) |
| CCNCCC(CCC(C)C)c1ccc2c(c1)OCO2 (stereo not given) | -1.3% (inactive) |
| N#C/C(C(N)=O)=c1/ccc2c(c1)N1C3=C(CCCC3)CC3CCCCC31N=2 (stereo not given) | 2.4% (inactive) |
| C/C=C/Cn1c(SC)nc2c1c(=O)[nH]c(=O)n2C | 0.9% (inactive) |
| CC(=O)Nc1ccc2[nH]c(C)c(CC=C(Cl)Cl)c(=O)c2c1 | -1.7% (inactive) |
| O=C(/C=C/c1ccc(F)cc1)NC(=S)N1CCCCC1c1cccnc1 (stereo not given) | -0.6% (inactive) |
| COC1CCCCC1Nc1ccc(C)c(C)c1 (stereo not given) | -0.1% (inactive) |
| COc1ccc(Cc2noc(CN(C)CC3(N4CCOCC4)CCCCC3)n2)cc1OC | 4.3% (inactive) |
| COc1c(C)cc(C(=O)C2CCCN(Cc3ccc(Oc4ncccn4)cc3)C2)cc1C (stereo not given) | -1.2% (inactive) |
